From PubChem BioAssay (EPA / NIEHS)
“And” between values parts separate entries of the source, which are not always exact repeats. Equal entries are not always repeated. Where a structure was tested more than once in an assay, its records may differ in their call. The source made the active and inactive calls. The calls were made as follows: active = hit-call score of the fitted dose curve at least 0.9, where 1 is the maximum; inactive = score below 0.9.

Columns and labels:
[1] = ATG_GRE_CIS: Attagene CIS-FACTORIAL HepG2 Assay for human Glucocorticoid Response Elements (GRE) (AID 2282947); conditions: HepG2 GRE cis-reporter, Attagene multiplex mRNA; actives raise or lower the signal
Procedure, shortened: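 Read-out: fluorescent reporter-transcript fragments separated by capillary electrophoresis after RT-PCR. Transiently transfected HepG2 cells carrying cis-element-driven reporter units were dosed for 24 h; gain or loss of signal fitted against DMSO control.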

[2] = ATG_ISRE_CIS: Attagene CIS-FACTORIAL HepG2 Assay for human Interferon Regulatory Factor 1 (IRF1) binding to an Interferon-Stimulated Response Element (ISRE) (AID 2282948); conditions: HepG2 ISRE cis-reporter (Attagene), mRNA transcription readout; actives raise or lower the signal
Procedure, shortened: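 Read-out: fluorescent RT-PCR products resolved by capillary electrophoresis, reporting endogenous transcription factor activity via ISRE-driven reporter mRNA in transfected HepG2 cells dosed for 24 h; gain or loss fitted relative to DMSO.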

[3] = ATG_M_06_CIS: Attagene CIS-FACTORIAL HepG2 Assay for M06 Transcription Factor (Internal Marker) (AID 2282950); conditions: HepG2 Attagene CIS-FACTORIAL M06 internal marker reporter; actives raise or lower the signal
Procedure, shortened: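 Serves as a background control readout. Transfected HepG2 exposed to compounds for 24 h, then reporter transcripts quantified by fluorescent RT-PCR and capillary electrophoresis. Both directions fitted against DMSO baseline.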

[4] = molecular target: Hypoxia-inducible factor 1-alpha (Homo sapiens) (UniProt Q16665); experiment: ATG_HIF1a_CIS: Attagene CIS-FACTORIAL HepG2 Assay for human Hypoxia Inducible Factor 1 (HIF1A) (AID 2282951); conditions: HepG2 Attagene cis-factorial HIF1a reporter transcription; actives raise or lower the signal
Chain of Hypoxia-inducible factor 1-alpha (Homo sapiens) (Q16665 whole entry, looked up): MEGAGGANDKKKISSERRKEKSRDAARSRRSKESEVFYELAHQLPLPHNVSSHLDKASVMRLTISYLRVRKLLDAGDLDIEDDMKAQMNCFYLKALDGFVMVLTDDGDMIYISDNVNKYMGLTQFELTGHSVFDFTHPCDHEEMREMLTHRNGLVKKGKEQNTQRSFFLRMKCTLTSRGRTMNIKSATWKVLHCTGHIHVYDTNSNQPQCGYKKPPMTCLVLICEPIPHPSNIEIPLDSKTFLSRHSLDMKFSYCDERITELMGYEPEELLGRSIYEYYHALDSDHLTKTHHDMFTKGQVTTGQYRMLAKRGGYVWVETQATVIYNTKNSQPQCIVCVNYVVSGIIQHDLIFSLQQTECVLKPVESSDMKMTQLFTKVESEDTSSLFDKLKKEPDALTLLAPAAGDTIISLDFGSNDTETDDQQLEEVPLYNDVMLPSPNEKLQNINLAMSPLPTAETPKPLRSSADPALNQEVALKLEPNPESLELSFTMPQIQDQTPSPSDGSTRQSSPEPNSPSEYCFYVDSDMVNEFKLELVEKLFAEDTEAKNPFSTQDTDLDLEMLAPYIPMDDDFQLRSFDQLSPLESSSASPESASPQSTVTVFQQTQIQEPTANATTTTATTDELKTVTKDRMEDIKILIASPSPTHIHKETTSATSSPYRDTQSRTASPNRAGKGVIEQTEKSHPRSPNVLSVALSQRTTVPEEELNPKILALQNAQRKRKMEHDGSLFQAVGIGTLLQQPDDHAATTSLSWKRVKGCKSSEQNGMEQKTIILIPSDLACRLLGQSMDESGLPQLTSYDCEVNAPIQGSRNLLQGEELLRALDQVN
Procedure, shortened: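 Activity is fitted in both directions relative to DMSO. Reporter transcripts are read by RT-PCR, fluorescent primer extension and capillary electrophoresis after 24 h chemical treatment. The cells are HepG2 carrying transiently transfected cis-element-driven reporter units responding to endogenous factors.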

[5] = molecular target: Hepatocyte nuclear factor 6 (Homo sapiens) (UniProt Q9UBC0); experiment: ATG_HNF6_CIS: Attagene CIS-FACTORIAL HepG2 Assay for human Hepatocyte Nuclear Factor 6 (HNF6) (AID 2282952); conditions: HepG2 Attagene cis-factorial HNF6 reporter transcription; actives raise or lower the signal
Chain of Hepatocyte nuclear factor 6 (Homo sapiens) (Q9UBC0 whole entry, looked up, the tested form may be a part): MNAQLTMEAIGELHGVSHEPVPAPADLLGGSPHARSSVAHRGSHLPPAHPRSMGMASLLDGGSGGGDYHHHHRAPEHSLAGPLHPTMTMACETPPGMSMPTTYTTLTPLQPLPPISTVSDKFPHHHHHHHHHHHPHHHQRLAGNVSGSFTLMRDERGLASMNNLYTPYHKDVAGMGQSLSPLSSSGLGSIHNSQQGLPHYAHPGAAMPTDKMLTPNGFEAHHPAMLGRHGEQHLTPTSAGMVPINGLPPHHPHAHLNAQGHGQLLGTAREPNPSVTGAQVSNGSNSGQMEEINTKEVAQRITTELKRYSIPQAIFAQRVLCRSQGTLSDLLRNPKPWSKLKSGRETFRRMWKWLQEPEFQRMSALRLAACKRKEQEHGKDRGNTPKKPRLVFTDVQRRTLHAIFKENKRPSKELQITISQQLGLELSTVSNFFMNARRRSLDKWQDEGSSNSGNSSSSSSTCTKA
Procedure, shortened: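 Twenty-four-hour chemical treatment of reporter-transfected HepG2 cells precedes RNA isolation, DNase-treated reverse transcription and PCR of reporter sequences. Labelled fragments are sized by capillary electrophoresis and fitted bidirectionally versus DMSO.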

[6] = molecular target: Heat shock factor protein 1 (Homo sapiens) (UniProt Q00613); experiment: ATG_HSE_CIS: Attagene CIS-FACTORIAL HepG2 Assay for human Heat Shock Transcription Factor 1 (HSE) (AID 2282953); conditions: HepG2 HSE cis-reporter, Attagene RNA transcription; actives raise or lower the signal
Chain of Heat shock factor protein 1 (Homo sapiens) (Q00613 whole entry, looked up): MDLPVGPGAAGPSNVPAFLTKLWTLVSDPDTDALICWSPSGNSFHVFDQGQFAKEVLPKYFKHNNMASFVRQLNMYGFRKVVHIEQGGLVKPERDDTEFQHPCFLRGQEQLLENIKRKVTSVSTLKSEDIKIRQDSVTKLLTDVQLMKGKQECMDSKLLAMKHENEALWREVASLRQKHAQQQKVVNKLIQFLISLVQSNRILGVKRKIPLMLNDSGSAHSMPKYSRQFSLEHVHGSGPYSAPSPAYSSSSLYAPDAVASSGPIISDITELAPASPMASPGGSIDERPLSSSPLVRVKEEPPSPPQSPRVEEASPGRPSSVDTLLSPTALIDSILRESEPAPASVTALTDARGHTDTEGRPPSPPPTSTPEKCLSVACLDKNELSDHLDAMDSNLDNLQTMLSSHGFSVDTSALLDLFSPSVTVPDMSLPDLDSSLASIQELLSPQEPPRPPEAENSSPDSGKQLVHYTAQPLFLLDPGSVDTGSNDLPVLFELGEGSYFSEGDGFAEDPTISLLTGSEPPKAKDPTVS
Procedure, shortened: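 Endogenous transcription factor activity in transiently transfected HepG2, read as reporter mRNA by RT-PCR with fluorescent capillary electrophoresis after 24 h. Gain or loss of signal fitted versus DMSO baseline.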

[7] = ATG_MRE_CIS: Attagene CIS-FACTORIAL HepG2 Assay for human Metal Responsive Element (MRE) (AID 2282954); conditions: HepG2 MRE cis-reporter transcription, Attagene multiplex; actives raise or lower the signal
Procedure, shortened: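 RT-PCR/capillary electrophoresis readout of reporter mRNA, 24 h post-dosing, in HepG2 cells transfected with multiplexed cis-regulated reporter constructs. Gain or loss of signal fitted bidirectionally against DMSO baseline.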

[8] = ATG_PBREM_CIS: Attagene CIS-FACTORIAL HepG2 Assay for human Phenobarbital-responsive Enhancer Module (PBREM) (AID 2282955); conditions: HepG2 PBREM cis-reporter, Attagene multiplexed transcription; actives raise or lower the signal
Procedure, shortened: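 Endogenous transcription factor activity was read from reporter transcripts in transiently transfected human HepG2 liver cells after 24 h dosing. RT-PCR products were fluorescently labelled, HpaI-cut and sized by capillary electrophoresis; activity fitted bidirectionally against DMSO baseline.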

[9] = molecular target: Paired box protein Pax-6 (Homo sapiens) (UniProt P26367); experiment: ATG_Pax6_CIS: Attagene CIS-FACTORIAL HepG2 Assay for human Paired Box 6 (PAX6) (AID 2282956); conditions: HepG2 CIS-FACTORIAL PAX6 reporter transcription, RNA readout; actives raise or lower the signal
Chain of Paired box protein Pax-6 (Homo sapiens) (P26367 whole entry, looked up): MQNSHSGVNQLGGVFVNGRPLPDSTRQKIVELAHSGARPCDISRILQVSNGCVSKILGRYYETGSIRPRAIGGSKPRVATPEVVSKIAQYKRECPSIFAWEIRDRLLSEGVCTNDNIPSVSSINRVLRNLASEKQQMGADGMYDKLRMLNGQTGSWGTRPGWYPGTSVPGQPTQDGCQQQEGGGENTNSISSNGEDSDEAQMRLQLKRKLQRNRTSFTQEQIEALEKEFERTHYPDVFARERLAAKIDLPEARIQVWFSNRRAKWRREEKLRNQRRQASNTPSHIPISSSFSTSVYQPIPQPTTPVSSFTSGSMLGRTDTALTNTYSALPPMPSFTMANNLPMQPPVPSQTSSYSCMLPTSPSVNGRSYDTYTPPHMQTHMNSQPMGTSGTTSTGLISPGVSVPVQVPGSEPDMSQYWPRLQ
Procedure, shortened: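 Readout: reporter transcript fluorescence after RT-PCR and capillary electrophoresis. Cells: HepG2, transiently transfected with cis-regulated MRTUs. Exposure 24 h. Gain or loss of signal fitted bidirectionally relative to DMSO.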

[10] = ATG_PXRE_CIS: Attagene CIS-FACTORIAL HepG2 Assay for human Pregnane X Receptor Element (PXRE) (AID 2282957); conditions: HepG2 Attagene CIS-FACTORIAL PXRE reporter, mRNA; actives raise or lower the signal
Procedure, shortened: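 Bidirectional activity, baselined to DMSO, derived from reporter mRNA fluorescence (RT-PCR plus capillary electrophoresis) in HepG2 cells bearing cis-promoter reporter units, 24 h exposure.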

[11] = ATG_PPRE_CIS: Attagene CIS-FACTORIAL HepG2 Assay for human Peroxisome Proliferator-activated Response Element (PPRE) (AID 2282958); conditions: HepG2 PPRE cis-element reporter, Attagene transcription factor profiling; actives raise or lower the signal
Procedure, shortened: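 Endogenous PPRE-driven transcription is measured in HepG2 cells carrying transfected multi-reporter constructs. Reporter transcripts are quantified by RT-PCR, HpaI digestion and capillary electrophoresis 24 h after dosing. DMSO baseline, bidirectional fit.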

[12] = ATG_RORE_CIS: Attagene CIS-FACTORIAL HepG2 Assay for human RAR-related Orphan Receptor Element (RORE) (AID 2282959); conditions: HepG2 Attagene cis-factorial RORE reporter, mRNA; actives raise or lower the signal
Procedure, shortened: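 RORE reporter transcripts reflecting endogenous factor activity were read after 24 h compound exposure of transfected HepG2 cells, using reverse transcription, PCR, fluorescent labelling and capillary electrophoresis sizing. Gain or loss fitted against DMSO.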

[13] = ATG_Sox_CIS: Attagene CIS-FACTORIAL HepG2 Assay for human SRY-box transcription factor (SOX) (AID 2282960); conditions: HepG2 Attagene cis-factorial SOX reporter, mRNA; actives raise or lower the signal
Procedure, shortened: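 Reporter transcripts, measured by RT-PCR and capillary electrophoresis of labelled fragments, report endogenous SOX transcription factor activity. Transiently transfected human HepG2 cells receive chemical for 24 h; changes in either direction are fitted relative to DMSO.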

[14] = molecular target: Transcription factor Sp1 (Homo sapiens) (UniProt P08047); experiment: ATG_Sp1_CIS: Attagene CIS-FACTORIAL HepG2 Assay for human Specificity Protein 1 (Sp1) (AID 2282961); conditions: HepG2 Sp1 cis-reporter transcription, actives raise or lower the signal
Chain of Transcription factor Sp1 (Homo sapiens) (P08047 whole entry, looked up): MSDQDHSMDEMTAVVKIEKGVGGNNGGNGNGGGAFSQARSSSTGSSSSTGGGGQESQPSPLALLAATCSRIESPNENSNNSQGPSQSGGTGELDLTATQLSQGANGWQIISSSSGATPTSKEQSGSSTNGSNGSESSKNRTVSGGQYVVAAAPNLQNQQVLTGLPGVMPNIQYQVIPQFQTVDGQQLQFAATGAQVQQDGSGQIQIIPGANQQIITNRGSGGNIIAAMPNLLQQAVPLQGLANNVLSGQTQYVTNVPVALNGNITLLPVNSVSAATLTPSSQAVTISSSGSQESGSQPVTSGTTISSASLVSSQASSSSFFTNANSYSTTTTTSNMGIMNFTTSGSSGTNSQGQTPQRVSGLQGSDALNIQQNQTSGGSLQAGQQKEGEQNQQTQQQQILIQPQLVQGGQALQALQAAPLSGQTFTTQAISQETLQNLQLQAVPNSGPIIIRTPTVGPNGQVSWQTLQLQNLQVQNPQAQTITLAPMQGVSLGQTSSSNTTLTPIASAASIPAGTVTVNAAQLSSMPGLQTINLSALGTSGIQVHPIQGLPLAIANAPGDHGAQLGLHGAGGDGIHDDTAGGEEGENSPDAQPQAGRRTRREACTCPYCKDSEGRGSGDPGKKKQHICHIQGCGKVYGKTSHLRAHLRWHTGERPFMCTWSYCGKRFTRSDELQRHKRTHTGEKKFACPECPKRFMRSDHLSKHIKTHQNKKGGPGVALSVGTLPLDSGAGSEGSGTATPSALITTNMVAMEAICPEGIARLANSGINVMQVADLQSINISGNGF
Procedure, shortened: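 Read-out is reporter transcript level, measured by RT-PCR and fluorescent capillary electrophoresis after 24 h chemical treatment. System: transiently transfected HepG2 cells reporting endogenous transcription factor activity; gain or loss fitted against DMSO baseline.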

[15] = ATG_SREBP_CIS: Attagene CIS-FACTORIAL HepG2 Assay for human Sterol Regulatory Element Binding (SREBP) (AID 2282962); conditions: HepG2 Attagene cis-factorial SREBP reporter, mRNA; actives raise or lower the signal
Procedure, shortened: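 Readout: fluorescent reporter-transcript peaks resolved by capillary electrophoresis after RT-PCR. Cells were human HepG2 carrying transfected cis-promoter reporter constructs, dosed for 24 h. Gain or loss of signal was fitted against DMSO controls.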

[16] = molecular target: Signal transducer and activator of transcription 3 (Homo sapiens) (UniProt P40763); experiment: ATG_STAT3_CIS: Attagene CIS-FACTORIAL HepG2 Assay for human Signal Transducer and Activator of Transcription 3 (STAT3) (AID 2282963); conditions: HepG2, Attagene cis-factorial STAT3 reporter transcription; actives raise or lower the signal
Chain of Signal transducer and activator of transcription 3 (Homo sapiens) (P40763 whole entry, looked up, the tested form may be a part): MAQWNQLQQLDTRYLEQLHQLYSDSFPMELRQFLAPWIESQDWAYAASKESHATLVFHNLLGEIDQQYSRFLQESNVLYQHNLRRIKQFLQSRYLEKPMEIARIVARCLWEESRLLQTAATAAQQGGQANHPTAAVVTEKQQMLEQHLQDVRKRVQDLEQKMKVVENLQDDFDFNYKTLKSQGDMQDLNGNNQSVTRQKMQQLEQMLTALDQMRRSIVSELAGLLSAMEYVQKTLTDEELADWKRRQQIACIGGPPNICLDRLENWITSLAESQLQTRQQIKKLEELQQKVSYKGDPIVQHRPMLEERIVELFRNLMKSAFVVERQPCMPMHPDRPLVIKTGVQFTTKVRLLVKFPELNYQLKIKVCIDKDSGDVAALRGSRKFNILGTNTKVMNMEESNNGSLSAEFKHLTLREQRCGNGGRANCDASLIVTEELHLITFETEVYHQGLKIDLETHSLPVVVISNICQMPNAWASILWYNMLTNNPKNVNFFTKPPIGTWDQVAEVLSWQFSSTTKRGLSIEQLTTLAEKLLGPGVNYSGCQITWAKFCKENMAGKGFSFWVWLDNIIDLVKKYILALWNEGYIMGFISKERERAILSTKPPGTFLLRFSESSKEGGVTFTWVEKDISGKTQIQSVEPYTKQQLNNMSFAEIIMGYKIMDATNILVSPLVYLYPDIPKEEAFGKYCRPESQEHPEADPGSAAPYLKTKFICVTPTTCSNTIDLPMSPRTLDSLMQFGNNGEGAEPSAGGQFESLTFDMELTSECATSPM
Procedure, shortened: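 Readout: fluorescent reporter mRNA fragments resolved by capillary electrophoresis. Setup: HepG2 transfected with MRTUs reporting endogenous transcription-factor activity, dosed 24 h. Gain or loss of signal fitted bidirectionally against DMSO control.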

[17] = ATG_TA_CIS: Attagene CIS-FACTORIAL HepG2 Assay for human TA Basal Promoter (AID 2282964); conditions: HepG2 Attagene CIS-factorial TA basal promoter reporter; actives raise or lower the signal
Procedure, shortened: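 Background-control readout: TA basal promoter reporter mRNA, fitted in both directions relative to DMSO. Measured by RT-PCR and capillary electrophoresis 24 hours after treating HepG2 human liver cells transiently carrying multiplexed cis-regulated reporter constructs.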

[18] = ATG_TCF_b_cat_CIS: Attagene CIS-FACTORIAL HepG2 Assay for human T-Cell-Factor with beta-catenin (TCF/b-cat) (AID 2282965); conditions: HepG2 TCF/beta-catenin cis-reporter transcription, actives raise or lower the signal
Procedure, shortened: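 HepG2 cells transiently transfected with cis-promoter-driven multiplexed reporter units; reporter mRNA measured 24 h after dosing by RT-PCR, FAM labelling, HpaI digestion and capillary electrophoresis. Bidirectional fitting relative to DMSO baseline.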

[19] = ATG_M_32_CIS: Attagene CIS-FACTORIAL HepG2 Assay for M32 Transcription Factor (Internal Marker) (AID 2282949); conditions: HepG2 Attagene cis-factorial M32 reporter, mRNA; actives raise or lower the signal;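 also: background control marker of the multiplexed CIS panel rather than a real target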
Procedure, shortened: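 Using DMSO as baseline, bidirectional curve fits were applied to reporter mRNA signals. These came from transiently transfected HepG2 cells exposed for 24 h, with RNA analysed by RT-PCR, FAM primer extension, HpaI digestion and CE.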

Measured: AC50

CCOC(=O)c1ccccc1C(=O)OCC
inactive: [1] | [2] | [3] | [4] | [5] | [6] | [7] | [8] | [9] | [10] | [11] | [12] | [13] | [14] | [15] | [16] | [17] | [18]

CCCCCCCc1ccc(O)cc1
inactive: [1] | [2] | [3] | [4] | [5] | [6] | [7] | [8] | [9] | [10] | [11] | [12] | [13] | [14] | [15] | [16] | [17] | [18]
active: [10] 8.05 µM and 14.2 µM and 16.6 µM

COCCOCCO
inactive: [2] | [19] | [3] | [4] | [5] | [6] | [7] | [8] | [9] | [10] | [11] | [12] | [13] | [14] | [15] | [16]
